In the supplement of paper PMC13380429:

What was measured:
[1] = system: Vero E6 infected with SARS-CoV-2; assay: morphology score (similarity to uninfected cells); higher = more like uninfected cells; settings: 24 h
[2] = system: Vero E6 infected with SARS-CoV-2; assay: SARS-CoV-2 infection rate relative to infected DMSO; higher = more infection, active = 60 or less; settings: 24 h

C[C@@H]1CCN(C(=O)CC#N)C[C@@H]1N(C)c1ncnc2[nH]ccc12 (10 µM) was tested, and the morphology score [1] was 0.281 and the SARS-CoV-2 infection rate [2] was 106% (inactive).

With C[C@@H](CN1CC(=O)NC(=O)C1)N1CC(=O)NC(=O)C1 [dexrazoxane] (10 µM) the morphology score [1] was 0.0659 and the SARS-CoV-2 infection rate [2] was 97% (inactive).

For C[C@H](Oc1cc(-c2cnn(C3CCNCC3)c2)cnc1N)c1c(Cl)ccc(F)c1Cl [crizotinib-(S)] (0.833333 µM), the morphology score [1] was 0.602 and the SARS-CoV-2 infection rate [2] was 99% (inactive).

CC(=O)OCC(=O)[C@@]12OC(C)(C)O[C@@H]1C[C@H]1[C@@H]3C[C@H](F)C4=CC(=O)C=C[C@]4(C)[C@@]3(F)[C@@H](O)C[C@@]12C [fluocinonide] (10 µM) was tested, and the morphology score [1] was 0.184 and the SARS-CoV-2 infection rate [2] was 104% (inactive).

In the case of CS(=O)(=O)c1ccc([C@@H](O)[C@@H](CO)NC(=O)C(Cl)Cl)cc1 [thiamphenicol] (10 µM), the morphology score [1] is reported as -0.172 and the SARS-CoV-2 infection rate [2] is reported as 118% (inactive).

In the case of Cc1cc(C)c(CNC(=O)c2cc(-c3ccc(CN4CCOCC4)cc3)cc3c2cnn3C2CCCC2)c(=O)[nH]1 (10 µM), the morphology score [1] is reported as -0.13 and the SARS-CoV-2 infection rate [2] is reported as 110% (inactive).

In the case of C[N+](C)(C)CC[N+]1(C)Cc2c(Cl)c(Cl)c(Cl)c(Cl)c2C1 [chlorisondamine-diiodide] (10 µM), the morphology score [1] is reported as 0.224 and the SARS-CoV-2 infection rate [2] is reported as 90.5% (inactive).

For NS(=O)(=O)Cc1noc2ccccc12 [zonisamide] (10 µM), the morphology score [1] was 0.165 and the SARS-CoV-2 infection rate [2] was 95.5% (inactive).

CC(C)(CCCCCC(O)CCCCCC(C)(C)C(=O)O)C(=O)O [bempedoic-acid] (10 µM) was tested, and the morphology score [1] was 0.0218 and the SARS-CoV-2 infection rate [2] was 110% (inactive).

CCOc1cn(-c2ccc(F)cc2C)nc1C(=O)Nc1ccc(Oc2ccnc3cc(OC)c(OC)cc23)c(F)c1 (10 µM) was tested, and the morphology score [1] was 0.685 and the SARS-CoV-2 infection rate [2] was 110% (inactive).

CN1CCc2cc(Cl)c(O)cc2[C@@H](c2ccccc2)C1 (10 µM) was tested, and the morphology score [1] was 0.0172 and the SARS-CoV-2 infection rate [2] was 108% (inactive).

With COc1ccc2nc3ccc(Cl)cc3c(SCCCN)c2c1 (10 µM) the morphology score [1] was 0.0488 and the SARS-CoV-2 infection rate [2] was 91.5% (inactive).

For COc1cc2c(NC3CCN(C(C)C)CC3)nc(N3CCC(F)(F)CC3)nc2cc1OCCCN1CCCC1 (10 µM), the morphology score [1] was 0.243 and the SARS-CoV-2 infection rate [2] was 25.5% (active).

With Nc1c(CC(=O)O)cccc1C(=O)c1ccc(Br)cc1 [bromfenac] (10 µM) the morphology score [1] was -0.048 and the SARS-CoV-2 infection rate [2] was 104% (inactive).

With CCOC(=O)c1ccccc1OC(=O)CCCCCCCC(=O)Oc1ccccc1C(=O)OCC (10 µM) the morphology score [1] was 0.166 and the SARS-CoV-2 infection rate [2] was 100% (inactive).

CC(C)NCCN(C(C)C)S(=O)(=O)c1ccc(Cl)cc1Cl (10 µM) was tested, and the morphology score [1] was -0.0999 and the SARS-CoV-2 infection rate [2] was 110% (inactive).

In the case of CCNC(=O)[C@@H]1CCCN1C(=O)[C@H](CCCNC(=N)N)NC(=O)[C@H](CC(C)C)NC(=O)[C@@H](C)NC(=O)[C@H](Cc1ccc(O)cc1)NC(=O)[C@H](CO)NC(=O)[C@H](Cc1c[nH]c2ccccc12)NC(=O)[C@H](Cc1cnc[nH]1)NC(=O)[C@@H]1CCC(=O)N1 [alarelin] (10 µM), the morphology score [1] is reported as -0.246 and the SARS-CoV-2 infection rate [2] is reported as 114% (inactive).

In the case of CCN(CC)CCOc1ccc(/C(=C(\Cl)c2ccccc2)c2ccccc2)cc1 [clomifene] (0.833333 µM), the morphology score [1] is reported as 0.172 and the SARS-CoV-2 infection rate [2] is reported as 96.5% (inactive).

In the case of C=C1CCN([C@H](C)[C@](O)(Cn2cncn2)c2ccc(F)cc2F)CC1 [efinaconazole] (10 µM), the morphology score [1] is reported as 0.162 and the SARS-CoV-2 infection rate [2] is reported as 92% (inactive).

With C[C@H](NC[C@H](O)CP(=O)(O)CC1CCCCC1)c1ccc(Cl)c(Cl)c1 (10 µM) the morphology score [1] was -0.206 and the SARS-CoV-2 infection rate [2] was 114% (inactive).

With CC(=O)N[C@H]1[C@H]([C@H](O)[C@H](O)CO)OC(O)(C(=O)O)C[C@@H]1O (mixture of isomers) [aceneuramic-acid] (10 µM) the morphology score [1] was 0.0132 and the SARS-CoV-2 infection rate [2] was 104% (inactive).

In the case of CON(C)C(=O)N1N=C(c2cc(F)ccc2F)S[C@@]1(CCCN)c1ccccc1 [filanesib] (0.833333 µM), the morphology score [1] is reported as -0.306 and the SARS-CoV-2 infection rate [2] is reported as 99% (inactive).

With CC(=O)Nc1ccc(S(=O)(=O)Nc2ccc([N+](=O)[O-])cc2)cc1 [sulfanitran] (10 µM) the morphology score [1] was -0.126 and the SARS-CoV-2 infection rate [2] was 108% (inactive).

With O=C(Nc1ccc(Cl)cc1)Nc1cccc(-c2cccc(N3CCCC3)n2)c1 (10 µM) the morphology score [1] was 0.00797 and the SARS-CoV-2 infection rate [2] was 92.5% (inactive).

In the case of COc1ccc(C[C@H]2NC[C@H](O)[C@H]2OC(C)=O)cc1 [anisomycin] (0.833333 µM), the morphology score [1] is reported as 0.045 and the SARS-CoV-2 infection rate [2] is reported as 102% (inactive).

For CC[n+]1c(-c2ccccc2)c2cc(N)ccc2c2ccc(N)cc21 [homidium] (10 µM), the morphology score [1] was 0.276 and the SARS-CoV-2 infection rate [2] was 99.5% (inactive).

In the case of CN(C)[C@@H]1C(O)=C(C(N)=O)C(=O)[C@@]2(O)C(O)=C3C(=O)c4c(O)ccc(Cl)c4[C@@H](O)[C@H]3C[C@@H]12 [demeclocycline] (10 µM), the morphology score [1] is reported as 0.0306 and the SARS-CoV-2 infection rate [2] is reported as 96% (inactive).

For CC(C)(C)CC(=O)Nc1c(F)cc(C(=O)/N=c2\sccn2COP(=O)(O)O)cc1F (10 µM), the morphology score [1] was 0.0762 and the SARS-CoV-2 infection rate [2] was 93.5% (inactive).

With C[C@H](CCC(=O)O)[C@H]1CC[C@H]2[C@@H]3[C@H](O)C[C@@H]4C[C@H](O)CC[C@]4(C)[C@H]3C[C@H](O)[C@]12C [cholic-acid] (10 µM) the morphology score [1] was 0.0109 and the SARS-CoV-2 infection rate [2] was 110% (inactive).

For O[C@H]([C@H](O)[C@@H]1CO1)[C@H]1CO1 [dianhydrogalactitol] (10 µM), the morphology score [1] was -0.0725 and the SARS-CoV-2 infection rate [2] was 114% (inactive).

With O=C(O)c1cc(O)c2ccc(Cl)cc2n1 [7-chlorokynurenic-acid] (10 µM) the morphology score [1] was 0.0315 and the SARS-CoV-2 infection rate [2] was 110% (inactive).

In the case of CC1C=CC=CCCC=CC=CC=CC=CC(OC2OC(C)C(O)C(N)C2O)CC2OC(O)(CC(O)C(O)CCC(O)CC(O)CC(O)CC(=O)OC(C)C(C)C1O)CC(O)C2C(=O)O (centres undefined) [nystatin] (10 µM), the morphology score [1] is reported as -0.0648 and the SARS-CoV-2 infection rate [2] is reported as 116% (inactive).

Cc1nc2n(c(=O)c1CCN1CCC(c3noc4cc(F)ccc34)CC1)CCCC2O (centres undefined) [paliperidone] (10 µM) was tested, and the morphology score [1] was 0.08 and the SARS-CoV-2 infection rate [2] was 108% (inactive).

For CCCCN1CCC(CCC(=O)c2cc(Cl)c(N)cc2OC)CC1 (10 µM), the morphology score [1] was 0.237 and the SARS-CoV-2 infection rate [2] was 95% (inactive).

In the case of Cc1ccc(C(=O)Cn2c3c(sc2=N)CCCC3)cc1 [pifithrin-alpha] (10 µM), the morphology score [1] is reported as -0.224 and the SARS-CoV-2 infection rate [2] is reported as 108% (inactive).

In the case of CC(C)(C)NC(=O)N[C@H](C(=O)N1C[C@H]2[C@@H]([C@H]1C(=O)NC(CC1CCC1)C(=O)C(N)=O)C2(C)C)C(C)(C)C (some centres undefined) [boceprevir] (10 µM), the morphology score [1] is reported as 0.133 and the SARS-CoV-2 infection rate [2] is reported as 113% (inactive).

With CCNCCS(=O)(=O)NC[C@@]1(c2ccccc2)SC(NC(=O)C(C)(C)C)=NN1C(=O)C(C)(C)C [litronesib] (10 µM) the morphology score [1] was -0.218 and the SARS-CoV-2 infection rate [2] was 100% (inactive).

In the case of CCOC(=O)c1cc(C#N)c(N2CCC(C(=O)NS(=O)(=O)Cc3ccccc3)CC2)nc1C (10 µM), the morphology score [1] is reported as 0.128 and the SARS-CoV-2 infection rate [2] is reported as 108% (inactive).

Cn1nc(-c2cccc(F)c2)n(C)c1=S [suritozole] (10 µM) was tested, and the morphology score [1] was 0.141 and the SARS-CoV-2 infection rate [2] was 101% (inactive).

N=C(Nc1ccccc1)Nc1ccccc1 [diphenylguanidine] (10 µM) was tested, and the morphology score [1] was 0.216 and the SARS-CoV-2 infection rate [2] was 98% (inactive).

With Cn1cnc([N+](=O)[O-])c1Sc1ncnc2[nH]cnc12 [azathioprine] (10 µM) the morphology score [1] was 0.172 and the SARS-CoV-2 infection rate [2] was 95.5% (inactive).

In the case of CC(C)OC(=O)OCOP(=O)(CO[C@H](C)Cn1cnc2c(N)ncnc21)OCOC(=O)OC(C)C [tenofovir-disoproxil] (10 µM), the morphology score [1] is reported as -0.00661 and the SARS-CoV-2 infection rate [2] is reported as 116% (inactive).

For CC[C@H](c1ccc(O)cc1)[C@@H](CC)c1ccc(O)cc1 [hexestrol] (10 µM), the morphology score [1] was 0.143 and the SARS-CoV-2 infection rate [2] was 102% (inactive).

In the case of O=C(Nc1ccc(Br)cc1)c1cc(Br)cc(Br)c1O [tribomsalan] (10 µM), the morphology score [1] is reported as 0.043 and the SARS-CoV-2 infection rate [2] is reported as 106% (inactive).

In the case of COc1ccc(-c2nc(C(=O)N3CCN(C)CC3)sc2-c2ccc(OC)cc2)cc1 (10 µM), the morphology score [1] is reported as 0.211 and the SARS-CoV-2 infection rate [2] is reported as 93.5% (inactive).

For C=CCN1C[C@H](C(=O)N(CCCN(C)C)C(=O)NCC)C[C@@H]2c3cccc4[nH]cc(c34)C[C@H]21 [cabergoline] (10 µM), the morphology score [1] was 0.0903 and the SARS-CoV-2 infection rate [2] was 104% (inactive).

For CCCOc1ccc2c(c1)CC[C@@H]1[C@@H]2CC[C@]2(C)[C@@H](OC)CC[C@@H]12 [promestriene] (10 µM), the morphology score [1] was 0.169 and the SARS-CoV-2 infection rate [2] was 99.5% (inactive).

In the case of C=C[C@@](C)(/C=C/c1ccc(O)cc1)CCC=C(C)C [bakuchiol] (10 µM), the morphology score [1] is reported as -0.328 and the SARS-CoV-2 infection rate [2] is reported as 114% (inactive).

With C[C@@H]1C[C@H]2[C@@H]3CCC4=CC(=O)C=C[C@]4(C)[C@@]3(F)[C@@H](O)C[C@]2(C)[C@@]1(O)C(=O)COP(=O)(O)O (10 µM) the morphology score [1] was 0.0439 and the SARS-CoV-2 infection rate [2] was 99% (inactive).

For Cc1[nH]c(=O)c(C#N)cc1-c1ccncc1 [milrinone] (10 µM), the morphology score [1] was 0.236 and the SARS-CoV-2 infection rate [2] was 93.5% (inactive).

For O=C(/C=C/c1ccc(O)c(O)c1)O[C@H](Cc1ccc(O)c(O)c1)C(=O)O [rosmarinic-acid] (10 µM), the morphology score [1] was 0.152 and the SARS-CoV-2 infection rate [2] was 94.5% (inactive).

O=C(NOCCO)c1ccc2cncn2c1Nc1ccc(I)cc1F (0.833333 µM) was tested, and the morphology score [1] was -0.298 and the SARS-CoV-2 infection rate [2] was 121% (inactive).

For O=C(O)c1ccc2cc(-c3ccc(O)c(C45CC6CC(CC(C6)C4)C5)c3)ccc2c1 (0.833333 µM), the morphology score [1] was 0.226 and the SARS-CoV-2 infection rate [2] was 87.5% (inactive).

CC(C)[C@]12O[C@H]1[C@@H]1O[C@]13[C@]1(O[C@H]1C[C@H]1C4=C(CC[C@@]13C)C(=O)OC4)[C@@H]2O [triptolide] (10 µM) was tested, and the morphology score [1] was 0.381 and the SARS-CoV-2 infection rate [2] was 89% (inactive).

In the case of CCc1ccc(Cc2ccc3c(c2)[C@]2(OC3)O[C@H](CO)[C@@H](O)[C@H](O)[C@H]2O)cc1 [tofogliflozin] (10 µM), the morphology score [1] is reported as 0.023 and the SARS-CoV-2 infection rate [2] is reported as 94.5% (inactive).

O[C@H]1[C@H]2[C@H](O)CCCN2C[C@H]1O [swainsonine] (10 µM) was tested, and the morphology score [1] was -0.0751 and the SARS-CoV-2 infection rate [2] was 97% (inactive).

For COc1ccc2cc(-c3nc(-c4ccc([S+](C)[O-])cc4)[nH]c3-c3ccncc3)ccc2c1 (centres undefined) [tie2-kinase-inhibitor] (10 µM), the morphology score [1] was 0.619 and the SARS-CoV-2 infection rate [2] was 72.5% (inactive).
